According to PubChem BioAssay AID1259343 (VanderVen Lab, College of Veterinary Medicine, Cornell …, 2017):
Hit rate of the full screen: of about 6,200 compounds, about 2,900 (47%) were called active. So high a share suggests a set chosen from earlier hits. The list shows a part of the results. A number with no mark means an inactive call. Rule as the data show it: active = inhibition above about 50%; inactive = the rest.

assay: Mycobacterium tuberculosis growth inhibition, primary screen (AID 1259343); conditions: inhibition: at 10 µM, hits give high values; outcome: 10 uM

Structure (SMILES)	inhibition
O=c1c(O)cccc2cc(O)c(O)c(O)c12	64.6% (active)
CCOC(=O)CCc1c(C)c2ccc(OCc3ccc(C(=O)OC)cc3)c(C)c2oc1=O	36.8%
Cc1cc(=O)[nH]c(-n2nc(C)cc2NC(=O)c2ccc(C)c(C)c2)n1	100% (active)
COc1cccc(F)c1OCc1nc(CC2CC2)no1	-44.2%
C(=Nn1c(-c2cccs2)csc1=Nc1ccccc1)c1ccccn1	-1.25%
CC(=NNc1nc(C)cs1)c1ccc(Cl)cc1	0.03%
c1nc(NC23CC4CC(CC(C4)C2)C3)c2ccsc2n1	-13.2%
Cn1nnnc1SCc1ccc(Cl)c(Cl)c1	37.6%
Cn1c(=NN=CC(Cl)=Cc2ccccc2)sc2ccccc21	88.7% (active)
CC1=NN(C(=O)c2ccccc2)C(C)(NN(C)c2ccccc2)C1 (stereo not drawn)	75.7% (active)
Cc1cc(OCC(=O)NCc2ccc(-c3ccc(Br)cc3)o2)no1	56.9% (active)
CCc1ccc(NC(=O)CSc2nc(=O)n3ccccc3n2)cc1	-1.93%
COc1cccc(Oc2ccc3c(C4CC4)noc3n2)c1	93% (active)
COc1ccc(CC(=O)Nc2cc(C)nn2-c2nc(C)c(C)c(=O)[nH]2)cc1	-19.9%
CC(C)(C)C(=O)Nc1nnc(-c2ccc3c(c2)CCCC3)o1	92.3% (active)
COCC(C)NC(=O)c1cccc(Oc2cccc(C(F)(F)F)c2)c1 (stereo not drawn)	38.2%
CCCSc1nsc(SCCC)c1C#N	97.4% (active)
O=C1NC(=S)SC1=Cc1ccc(F)cc1	32.6%
Cc1nc(-n2nc(-c3cccs3)cc2NC(=O)CCC2CCCC2)[nH]c(=O)c1C	101% (active)
CC(C)(C)OC(=O)CSc1ncnc2sc3c(c12)CCCC3	75.3% (active)
COc1cc(C=NN=c2sc3ccccc3n2C)cc(Br)c1O	10.7%
O=C1OCC(CO)(CO)N=C1NNc1ccc(Cl)cc1	81.8% (active)
Cc1nc2cc(NC(=O)C3CCCN(C(=O)OC(C)(C)C)C3)ccc2o1 (stereo not drawn)	82.6% (active)
CCCCOc1cccc2c1CCN(CC)C2=O	-1.17%
NC(COCc1ccccc1)c1csc(Nc2nncc3ccccc23)n1 (stereo not drawn)	71% (active)
CCCn1cc(NC(=O)c2cc(-c3ccccc3)on2)cn1	85.3% (active)

Structure (SMILES)	inhibition
N#Cc1ccc(Nc2ccc(Cl)cc2)cc1	3.65%
Clc1ccc2c(Oc3cccc(Br)c3)ccnc2c1	0.33%
Cc1c(O)cccc1C(=O)NC1CC(=O)N(CC2CCCCC2)C1 (stereo not drawn)	-18.6%
S=C(Nc1ccccc1)Nc1nncs1	15.5%
OCCc1ccc(-c2noc(C3CCC3)n2)cc1	40.7%
CCN=c1scc(-c2ccc(Br)cc2)n1/N=C1\C(=O)N(C)c2ccccc21	20.4%
CCc1nc(Nc2cccc(C(F)(F)F)c2)c2ccc(Cl)cc2n1	88.9% (active)
O=C(c1ccc(Oc2ccc(Cl)cc2)c(F)c1)N1CCC(O)CC1	5.66%
Cn1ccc(C(=O)NCCc2ccc(OCc3ccccc3)cc2)cc1=O	65.2% (active)
O=S(=O)(Nc1ccc(F)cc1F)c1ccccc1Cl	82.3% (active)
O=C(O)CCCSc1ncnc2sc3c(c12)CCCC3	51% (active)
Nc1cc([N+](=O)[O-])ccc1NS(=O)(=O)c1ccc(Cl)cc1	-52.1%
Cc1sc(NC(=O)CC2(CC(=O)O)CCCCC2)c(C#N)c1C	-8.62%
CCOc1ccccc1N=Cc1c(C)c(C#N)c2[nH]c3ccccc3n2c1=O	1.57%
O=C(NCC(O)COc1cccc(Cl)c1Cl)C1CC1c1ccco1 (stereo not drawn)	12.8%
c1ccc2c(c1)oc1c(NC3CCCCC3)ncnc12	-31.2%
CCN1CCc2c(sc(NC(=O)c3ccc(C(C)=O)cc3)c2-c2nc3ccccc3s2)C1	5.96%
Cc1nnc(NC(=O)C(C)SC(F)(F)F)s1 (stereo not drawn)	91.5% (active)
O=C(CCC1CCCC1)N1CCc2ccc(O)cc2CC1	92.6% (active)
O=C(NCCc1ccco1)c1ccc(Br)cc1F	5.5%
O=S(=O)(NC1CCN(C2CC2)CC1)c1cc(Cl)cc(Cl)c1	4.16%
O=C(c1cc(Br)cc(Br)c1)N1CCCCCC1	-4.59%
Cc1nn(CC(C)C)c2sc(C(=O)NCC3CC3)cc12	3.65%
O=C(CCS(=O)(=O)c1ccc(Cl)cc1)NCCC1=CCCCC1	79% (active)
CN1CCN(C(c2ccc(Cl)cc2)c2cc(Cl)c3cccnc3c2O)CC1 (stereo not drawn)	90.6% (active)
CC1(C)C(C=C(Cl)Cl)C1C(=O)OCc1cccc(Oc2ccccc2)c1 (stereo not drawn)	-12.7%

Structure (SMILES)	inhibition
CC(NC(=O)C1=NNC(=O)CC1)C1CC2CCC1C2 (stereo not drawn)	27.1%
COC(=O)c1ccc(CN(Cc2ccc(C)s2)CC2CCCO2)o1 (stereo not drawn)	73.4% (active)
Nc1nccnc1C(=O)Nc1ccc(SC2CCCC2)cc1	80% (active)
CC(C)(C)OC(=O)c1cccc(NC2Cc3ccccc3C2)c1	29.1%
CCn1c(O)c(C(C)=Nc2ccnn2C2CCCCC2)c(=O)n(CC)c1=S	100% (active)
Cc1ccccc1CSc1nc2c(c(=O)n1C)SCC2	45.6%
CN(C)c1ccc(C=NNc2ccc(F)cc2F)cc1	14.3%
NC(=S)NN=Cc1c[nH]c2ccccc12	inactive
CCc1c(C)nc(-n2nc(C)cc2NC(=O)c2cccc(OC)c2)[nH]c1=O	102% (active)
COc1cccc(-c2ccccc2NC(=O)C2CCN(Cc3cnc(C)nc3)CC2)c1	33%
Cc1ccc(-n2ncc3c(C4CC4)nn(C)c(=O)c32)cc1C	47.4%
O=S(=O)(Nc1ccc(OC(F)(F)F)cc1)c1ccc(F)c(F)c1	16%
CCc1ccc(-c2noc(CSc3nnc(N)s3)n2)cc1	12.6%
CC(=O)Nc1ccc(CC(=O)OCc2ccc(F)cc2)cc1	37.7%
CCn1nnc2c(=O)n(CC(=O)c3ccc(OC)cc3)cnc21	77.2% (active)
CCCCS(=O)(=O)NCCOc1ccc(C)cc1	75% (active)
O=C(O)c1cc(Br)ccc1N=Cc1nc(-c2ccc(Cl)cc2)oc1O	50.4% (active)
NC(=O)c1ccn(-c2cccc(Br)c2)n1	10.3%
CC1CCN(c2ncnc3c2cnn3Cc2ccc(Cl)cc2)CC1	62.6% (active)
CC(C)COC(=O)Nc1ccc2nc(N3CCOCC3)sc2c1	27.4%
CCC/C=C/c1cccc(C(=O)NCC)c1	79.3% (active)
N#CC(=Cc1cccc2ccccc12)c1ccccn1	22.6%
O=C1NC(=S)SC1=Cc1cc(O)c(O)c(Cl)c1	88.3% (active)
NC(CCCc1ccccc1)c1ccccc1 (stereo not drawn)	15.7%
O=C(CN1CCCc2cccc(F)c21)Nc1cccc(F)c1	2.21%
CCn1cc(C(CC(=O)O)c2cccc(F)c2)c2ccccc21 (stereo not drawn)	18.8%

Structure (SMILES)	inhibition
O=c1c(Cl)c(Cl)cnn1-c1ccc(NC2CC2)c(Cl)c1	91.2% (active)
CCc1cc(=O)[nH]c(-n2nc(C)cc2N)n1	83.4% (active)
Cc1cc(-c2n[nH]c(=S)o2)c(C)n1-c1ccccc1	70.3% (active)
COc1ccc(C2=NOC(CNCc3cccc(F)c3)C2)cc1 (stereo not drawn)	76.2% (active)
Fc1ccc(Cl)cc1Oc1ccc2c(C3CC3)noc2n1	61.4% (active)
CC(C)C(=O)NC(=S)Nc1nc2ccc(Cl)cc2s1	13.7%
COc1ccc(N=Cc2cc([N+](=O)[O-])ccc2OC(F)F)cc1	79.9% (active)
COCc1[nH]n2c(=O)c(Cl)c(C)nc2c1-c1ccc(C)cc1	98.7% (active)
COC(=O)c1ccc(CN(Cc2ccc(OC)cc2)C2CC2)o1	54.7% (active)
CCC(=O)c1ccc(O)c(CC=C(C)C)c1	20.6%
COc1cccc(C=CC(=O)c2cccc(N3CCOCC3)c2)c1	44.4%
O=c1ccc(-c2cccc([N+](=O)[O-])c2)nn1Cc1c(F)cccc1Cl	21.1%
O=C(OCC1CC2CCC1C2)C(c1ccccc1)n1cccn1 (stereo not drawn)	92.2% (active)
O=C(O)c1ccc(Oc2cccc(Br)c2)cc1	91.5% (active)
Cc1cc(=O)n2[nH]c(C(F)(F)F)c(-c3ccc(Cl)cc3)c2n1	61.6% (active)
Cc1cc2c(cc1C)C(=O)C(N1CCOCC1)=C(c1ccccc1)C2=O	40.4%
COc1ccc(NC(=O)CSc2nnc3ccccn23)c(OC)c1	81.5% (active)
CC(O)CNCCCCOc1ccc(OCc2ccccc2)cc1 (stereo not drawn)	96.8% (active)
CCCC(C)(C)NC(=O)c1nnn(-c2ccc(F)cc2)c1C	16.4%
CCC(C)Nc1nc(-c2ccc(Cl)cc2)cs1 (stereo not drawn)	-10.8%
O=C(O)CCc1ncc(-c2ccc(Cl)cc2)o1	90.3% (active)
CC1SC(=S)NN1c1ccccc1 (stereo not drawn)	92.6% (active)
COCC1CCCN(c2nncc(-c3ccc(Cl)cc3)n2)C1 (stereo not drawn)	9.94%
Cn1c(=O)oc2cc(NC(=O)C3CCCC(C(F)(F)F)C3)ccc21 (stereo not drawn)	-34.1%
COc1cc(S(=O)(=O)N2CCN(c3ccccc3C)CC2)ccc1Cl	12.3%
